Bioassay records (PubChem)
The list is not random: actives were taken first. Their share in the collection is about 1.6%.
KCNQ2 pot = KCNQ2 (rat) channel potentiation; CHO-K1 KCNQ2, FluxOR thallium flux fluorescence; active compounds read high; 310,000 tested, 0.54% active; B-score at 10 µM; AID 2239;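 active = fluorescence ratio B-score at least 3 SD of library B-scores, with initial fluorescence B-score within 3 of them, cut at about 5.3 in these data; same plate scores as AID 2156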;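 also: B-score of peak minus minimum over baseline fluorescence ratio after K+ and Tl+ stimulus; positive B-score means potentiation of KCNQ2 with more thallium influx and brighter signal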
Target sequence (O88943 whole entry, looked up): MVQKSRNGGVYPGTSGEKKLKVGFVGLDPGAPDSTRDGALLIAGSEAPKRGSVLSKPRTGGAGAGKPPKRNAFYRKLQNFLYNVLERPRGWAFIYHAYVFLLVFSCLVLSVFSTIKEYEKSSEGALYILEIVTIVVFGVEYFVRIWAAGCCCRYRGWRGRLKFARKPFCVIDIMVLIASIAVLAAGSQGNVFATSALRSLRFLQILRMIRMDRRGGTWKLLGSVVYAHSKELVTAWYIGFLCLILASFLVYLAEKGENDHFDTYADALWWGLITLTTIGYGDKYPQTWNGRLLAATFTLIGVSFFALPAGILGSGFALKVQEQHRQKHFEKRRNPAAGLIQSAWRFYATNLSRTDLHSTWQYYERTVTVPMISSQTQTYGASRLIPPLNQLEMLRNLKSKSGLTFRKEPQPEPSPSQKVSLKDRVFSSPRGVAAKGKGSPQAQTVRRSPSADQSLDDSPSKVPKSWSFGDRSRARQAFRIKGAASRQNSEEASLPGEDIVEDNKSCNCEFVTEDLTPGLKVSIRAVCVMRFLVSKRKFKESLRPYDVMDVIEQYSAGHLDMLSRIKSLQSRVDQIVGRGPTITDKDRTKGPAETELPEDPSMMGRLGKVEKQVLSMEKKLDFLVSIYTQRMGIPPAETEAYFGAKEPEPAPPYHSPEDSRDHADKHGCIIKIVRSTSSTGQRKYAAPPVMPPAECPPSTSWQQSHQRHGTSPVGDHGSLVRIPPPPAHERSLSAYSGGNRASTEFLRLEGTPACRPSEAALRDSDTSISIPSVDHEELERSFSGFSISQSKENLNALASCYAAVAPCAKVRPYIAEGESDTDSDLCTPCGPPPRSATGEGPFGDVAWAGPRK
KCNQ2 inh = KCNQ2 (rat) channel inhibition; AID 2156; B-score at 10 µM; CHO-K1 KCNQ2, FluxOR thallium flux, 20 min; active compounds read low; 310,000 tested, 1.1% active; O88943;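 active = fluorescence ratio B-score at most minus 3 library SDs, with starting brightness B-score within 2 library SDs, cut at about -5.5 in these data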
Kir21 confirm = confirmation of mouse Kir2.1 potassium channel inhibitors | shares compounds with KCNQ2 pot | Tl flux remaining, % of negative control (active compounds read low), % at 10 µM | 2,300 tested, 41% active | Kir2.1-expressing cells, FluxOR thallium flux fluorescence; active compounds read low;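 active = Primary-screen hit whose thallium flux fell at least 3 control SD below untreated wells in both duplicates, with normal baseline fluorescence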;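 also: 0% = blank wells without stimulus and 100% = stimulated no-compound controls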
HEK293 ctr = parental HEK293 activity in Kir2.1 inhibitor counter-screen; shares compounds with KCNQ2 pot; parental HEK293 cells, FluxOR thallium flux fluorescence; 0% = unstimulated blank wells; FluxOR signal as % of negative control (100 = no effect), % at 10 µM; 2,300 tested, 19% active;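 active = dye signal at least 3 control SD above or below untreated wells in both duplicates, raw fluorescence within 3, either direction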;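 also: percent is based on the flux ratio of peak minus minimum fluorescence over baseline F0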
CHO-K1 ctr = alters thallium flux in parental CHO-K1 cells, KCNQ2 counter-screen; shares compounds with KCNQ2 pot; FluxOR thallium flux fluorescence; zero = vehicle mean+3SD, 100% = vehicle-minus-blank window; activity increase over 3SD of controls, % at 10 µM; 1,200 tested, 43% active; AID 2282;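 active = signal rise of at least 3 SD above the untreated control mean, in both duplicate wells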;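 also: counter screen of KCNQ2 potentiator hits so any rise reflects channel-independent effects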
KCNQ1 pot spec = human KCNQ1 counter-target activity of KCNQ2 potentiators. shares compounds with KCNQ2 pot. 1,200 tested, 28% active. CHO KCNQ1 stable, FluxOR thallium flux fluorescence; beyond 3SD, as % of vehicle-control signal. activation over 3SD threshold, % at 10 µM;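 active = fluorescence ratio rise of at least 3 SD of vehicle wells above their mean, in both replicate wells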;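 also: 0% = vehicle mean plus 3 SD and 100% = vehicle minus unstimulated blank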
KCNQ2 pot conf = rat KCNQ2 channel potentiator confirmation; potentiation, less the hit threshold, % at 10 µM; AID 2287; CHO-KCNQ2 cells, FluxOR thallium flux fluorescence; shares compounds with KCNQ2 pot; 1,200 tested, 68% active;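 active = fluorescence ratio rising 3 SD or more over the vehicle control mean in both replicates, plus primary screen hit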;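 also: peak minus minimum thallium fluorescence divided by baseline after K/Tl stimulus; 0% = vehicle mean plus 3 SD and 100% = vehicle minus unstimulated blank difference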
Kir21 spec = tests whether KCNQ2 potentiators also affect mouse Kir2.1. shares compounds with KCNQ2 pot. HEK293 Kir2.1, FluxOR thallium flux fluorescence. activity over 3SD threshold, % at 10 µM. 1,200 tested, 2% active. AID 2345;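 active = fluorescence ratio rise of at least 3 SD above the vehicle-control mean, seen in both replicates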;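 also: 0% = vehicle mean plus 3 SD and 100% = vehicle minus no-stimulus blank window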
KCNQ2 W236L MoA = rat KCNQ2 W236L mutant potentiation by KCNQ2 potentiators. AID 2558. 940 tested, 10% active. shares compounds with KCNQ2 pot. CHO KCNQ2-W236L, automated patch clamp current. current increase over 3SD of negative controls (%), active compounds read high, % at 25 µM;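 active = current increase at least 3 SD of the untreated controls above them in both duplicate recordings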
* hit, by the source's call.

Screening Cc1cc(C)c(S(=O)(=O)Nc2ccc(O)cc2)cc1C returned KCNQ2 pot 10*, KCNQ2 inh inactive, CHO-K1 ctr -11, KCNQ1 pot spec 1.5*, KCNQ2 pot conf 40*, Kir21 spec -81 and KCNQ2 W236L MoA inactive.
`COc1ccc(CCC(=O)NC2CCC(C)CC2)cc1` (centres undefined) gave KCNQ2 pot 2.1 and KCNQ2 inh inactive.
Screening Cc1cc(C)c(C(=O)C2OC(=O)C(C)(C)C(=O)C2(C)C)c(C)c1 (centres undefined) returned KCNQ2 pot 10*, KCNQ2 inh inactive, Kir21 confirm inactive, HEK293 ctr inactive, CHO-K1 ctr 6.5*, KCNQ1 pot spec -16, KCNQ2 pot conf 2.7*, Kir21 spec -40 and KCNQ2 W236L MoA inactive.
O=C1C(Oc2ccccc2)C(c2cccs2)N1Cc1ccc2c(c1)OCO2 (centres undefined) was read as KCNQ2 pot 0.4 and KCNQ2 inh inactive.
Screening N/C(=N\OC(=O)CC1CCCCC1)c1cccc(Br)c1 returned KCNQ2 pot 7.8*, KCNQ2 inh inactive, Kir21 confirm inactive, HEK293 ctr inactive, CHO-K1 ctr -13, KCNQ1 pot spec 9.5*, KCNQ2 pot conf 21*, Kir21 spec -43 and KCNQ2 W236L MoA inactive.
O=C(Nc1ccccc1)/C(=C\c1ccc(F)cc1)NC(=O)c1ccco1 was read as KCNQ2 inh inactive.
For COc1ccc(Cn2nnnc2C(c2cc3cc(C)ccc3[nH]c2=O)N2CCN(C)CC2)cc1 (centres undefined) the results were KCNQ2 inh inactive.
c1ccc(C[n+]2c(-c3ccccc3)csc2Nc2ccccc2)cc1 was read as KCNQ2 inh inactive.
For COc1cccc(NC(=O)C(=O)N/N=C(\C)CC(=O)Nc2ccc(NC(C)=O)cc2)c1 the results were KCNQ2 pot 1.2 and KCNQ2 inh inactive.
Cn1c(CC(=O)Nc2ccccc2F)nnc1SCC(=O)Nc1ccccc1Br was read as KCNQ2 inh inactive.
For Cc1ccc(NC(=O)C2CC3CCC2C3)c(Br)c1 (centres undefined) the results were KCNQ2 pot 14*, KCNQ2 inh inactive, Kir21 confirm inactive, HEK293 ctr inactive, CHO-K1 ctr 17*, KCNQ1 pot spec -17, KCNQ2 pot conf 32*, Kir21 spec -41 and KCNQ2 W236L MoA inactive.
Screening O=C(NCc1c(Cl)cccc1Oc1ccccc1)c1ccccc1 returned KCNQ2 inh inactive.
O=C(N/N=C/c1cccc(Br)c1)C1CC(=O)N(c2ccccc2)C1 (centres undefined) was read as KCNQ2 inh inactive.
For NC(=O)NCc1cccs1 the results were KCNQ2 inh inactive.
Cc1cc(C)c2cccc(N)c2n1 was read as KCNQ2 inh inactive.
`COc1c(C)cc(S(=O)(=O)NCCN2CCOCC2)c(C)c1C` gave KCNQ2 pot 0.42 and KCNQ2 inh inactive.
For COc1cc(CNCCc2ccccc2F)ccc1OCc1ccc(Cl)nc1 the results were KCNQ2 pot 0.04 and KCNQ2 inh inactive.
Screening O=C1CC(Cc2ccc(Br)cc2)C(=O)N1c1ccccc1 (centres undefined) returned KCNQ2 pot 0.03 and KCNQ2 inh inactive.
`COCCn1c(=S)[nH]c2sc3c(c2c1=O)CCC(C)C3` (centres undefined) gave KCNQ2 pot 16*, KCNQ2 inh inactive, Kir21 confirm inactive, HEK293 ctr inactive, CHO-K1 ctr 0, KCNQ1 pot spec 3.6*, KCNQ2 pot conf 71*, Kir21 spec 11* and KCNQ2 W236L MoA inactive.
For CN(C)CC/C=C1\c2ccc(F)cc2Sc2cc(F)c(Cl)cc21 the results were KCNQ2 inh inactive.
For Cc1ccc(C(OCC(O)CNCc2ccc(F)cc2)c2ccccc2)cc1 (centres undefined) the results were KCNQ2 inh inactive, Kir21 confirm 34%* and HEK293 ctr inactive.
O=C(CSc1ccc(Br)cc1)NCC(c1cccs1)N1CCOCC1 (centres undefined) was read as KCNQ2 pot 6.8*, KCNQ2 inh inactive, CHO-K1 ctr -20, KCNQ1 pot spec -4, KCNQ2 pot conf 7.9*, Kir21 spec -58 and KCNQ2 W236L MoA inactive.
`CCC[C@H]1COCCS(=O)(=O)N1Cc1ccc(Br)cc1` gave KCNQ2 pot 0.37, KCNQ2 inh inactive, Kir21 confirm inactive and HEK293 ctr 128%*.
Screening O=C1CN(C(=O)CCCc2c[nH]c3ccccc23)c2ccccc2N1 returned KCNQ2 inh inactive, Kir21 confirm 50%* and HEK293 ctr inactive.
CN(C)c1ccc(C=NC(CO)C(O)c2ccc([N+](=O)[O-])cc2)cc1 (centres undefined) was read as KCNQ2 inh inactive.
`CC(NC(=O)/C(C#N)=C/c1ccc([N+](=O)[O-])o1)c1ccccc1` (centres undefined) gave KCNQ2 inh inactive, Kir21 confirm inactive and HEK293 ctr 64%*.
Screening CC1=C(C(N)=O)C(c2cccs2)n2nc(-c3cccc(C)c3)nc2N1 (centres undefined) returned KCNQ2 pot 0.02 and KCNQ2 inh inactive.
Cc1cc(NC(=O)CSCC(=O)OC(C)C(=O)N(C)Cc2ccccc2)no1 (centres undefined) was read as KCNQ2 pot 1.3 and KCNQ2 inh inactive.
For CC(C)N(C)Cc1nnnn1CC(=O)N(C)Cc1cccc(Cl)c1 the results were KCNQ2 inh inactive.
Screening COc1ccc(NC(=O)C(=O)NNC(=O)COc2ccc(Cl)cc2)c(OC)c1 returned KCNQ2 pot 10*, KCNQ2 inh inactive, Kir21 confirm inactive, HEK293 ctr 318%*, CHO-K1 ctr 0.6*, KCNQ1 pot spec -31, KCNQ2 pot conf 21*, Kir21 spec -12 and KCNQ2 W236L MoA inactive.
